Measured values taken from ChEMBL document CHEMBL3433997, “St. Jude Leishmania screening dataset” (2016).

What follows are compounds tested against Solute carrier family 2, facilitated glucose transporter member 1 (Homo sapiens) (UniProt P11166) (assay: ST_JUDE_LEISH: Cytotoxicity at 2uM final concentration against transgenic Leishmania Mexicana promastigotes LmGLUT1 that are glucose transport deficient and complemented with the human glucose transporter GLUT1. Activity is measured by DNA content using SYBR green in vitro).
Solute carrier family 2, facilitated glucose transporter member 1 (Homo sapiens), sequence (P11166 whole entry): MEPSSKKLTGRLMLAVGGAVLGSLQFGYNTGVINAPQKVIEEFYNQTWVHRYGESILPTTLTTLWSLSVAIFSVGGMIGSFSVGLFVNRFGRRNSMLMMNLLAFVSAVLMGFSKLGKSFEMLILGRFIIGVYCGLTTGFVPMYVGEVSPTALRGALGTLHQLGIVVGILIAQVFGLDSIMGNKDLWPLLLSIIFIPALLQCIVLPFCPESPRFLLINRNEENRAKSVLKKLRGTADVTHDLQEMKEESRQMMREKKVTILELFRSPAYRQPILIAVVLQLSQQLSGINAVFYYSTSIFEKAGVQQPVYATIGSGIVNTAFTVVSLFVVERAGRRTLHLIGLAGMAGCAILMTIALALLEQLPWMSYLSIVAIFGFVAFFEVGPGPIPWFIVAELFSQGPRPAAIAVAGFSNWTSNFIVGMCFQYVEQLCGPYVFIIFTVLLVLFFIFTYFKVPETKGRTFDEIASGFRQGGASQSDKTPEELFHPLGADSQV
Assay type: functional

Row | SMILES | inhibition [%]
1 | COc1ccc2nccc([C@@H](O)CN3CCC(NCc4cc5c(cc4F)SCC(=O)N5)CC3)c2n1 | 9.08
2 | CN1CCN(Cc2cccc(-c3ccc4c(Nc5cc(O)c(Cl)cc5F)ccnc4c3)c2)CC1 | 2.16
3 | Cc1cc(NC(=O)Nc2ccc(Oc3ccccc3)cc2)c2ccccc2n1 | 0.26
4 | O=C(Nc1ccc(CN2CCN(S(=O)(=O)c3ccc(Cl)s3)CC2)cc1)c1cccs1 | 8.13
5 | CC1CN(C(=O)c2sc3ccccc3c2Cl)CC(C)O1 (stereo not given) | -2.33
6 | CCCCCCNC(=O)C1Cc2c([nH]c3ccc(C)cc23)C2(CCN(Cc3ccccc3)CC2)N1 (stereo not given) | 0.98
7 | CCNc1cc(C(=O)N[C@@H](Cc2ccccc2)[C@H](O)CNC2CCC(C(C)(C)C)CC2)cc(N2CCCC2=O)c1 (stereo not given in full) | 0.78
8 | Cc1nnnn1-c1ccc(C(=O)N2CCC3(CC2)CN(Cc2ccc(Cl)c(Cl)c2)C(=O)O3)cc1 | 8.95
9 | CC(=O)N1CCC(C(=O)Nc2ccc(-c3cccc(-c4nc5cccc(C)c5[nH]4)c3)cc2)CC1 | 2.37
10 | COCCNCc1ncsc1-c1ccc2c(Nc3ccc(Oc4ccccc4)cc3)ccnc2c1 | 0.02
11 | Cc1cc(-c2nc3cc(C(=N)N)ccc3[nH]2)c(C)cc1-c1nc2cc(C(=N)N)ccc2[nH]1 | 4.57
12 | CC(C)(C)OC(=O)C1CCCN(Cc2ccc(-c3cccc(-c4nc5ccccc5[nH]4)c3)cc2)C1 (stereo not given) | 3.21
13 | COc1ccccc1-n1ccnc1SCC(=O)Nc1cc(C(F)(F)F)ccc1Cl | -3.59
14 | COc1ccc(CCNc2nc(N)c3cc(OC)c(OC)cc3n2)cc1 | 2.3
15 | COc1ccccc1Cn1ccnc1SCC(=O)Nc1cc(C(F)(F)F)ccc1Cl | -2.21
16 | O=C(Nc1ccc(OC2CCN(Cc3ccccc3)C2)c(Cl)c1)c1cccs1 (stereo not given) | 1.18
17 | O=C(O)C1CC(=O)N(c2ccc(Cl)cc2)C1 (stereo not given) | -1.68
18 | O=C(Nc1cccc(C(F)(F)F)c1)c1cccc(S(=O)(=O)NCC2CCCN(CC3CCCCC3)C2)c1 (stereo not given) | -0.44
19 | COc1cccc(NC(=O)Nc2ccc(Nc3nc(C)cc(N4CCCC4)n3)cc2)c1 | 1.91
20 | Fc1ccc(-c2cc(NCCCn3ccnc3)nc(-c3cccnc3)n2)cc1 | 1.99

Row | SMILES | inhibition [%]
21 | CC(=O)COc1c(C2CCN(CCCCNC(=O)c3ccc(-c4ccc(C(F)(F)F)cc4)cc3)CC2)ccc2c1CCCC2 | 0.29
22 | N=C(N)NC(=O)Nc1ccc(Cl)c([N+](=O)[O-])c1 | 0.49
23 | Cc1cccc2nc(-c3ccc(-c4ccc(NC(=O)Nc5cccc(C#N)c5)cc4)s3)[nH]c12 | 9.25
24 | Nc1c(Cl)cc(C(O)CNCCCCCOCCc2ccccc2)cc1C(F)(F)F (stereo not given) | 8.73
25 | COc1ccc2nccc([C@@H](O)CN3CCC(NC(=O)c4cc5c(Cl)cc(Cl)cc5[nH]4)CC3)c2c1 | 5.68
26 | Nc1nc(N)c2c(Cc3ccc(Br)cc3)cccc2n1 | 2.61
27 | CC(C)Nc1cc(C(=O)N[C@@H](Cc2ccccc2)[C@H](O)CNC2CCCCC2)cc(N2CCCCS2(=O)=O)c1 | 0.23
28 | CN(C)CCN(C)Cc1ccc(-c2ccc(NS(=O)(=O)c3cccc4cccnc34)cc2)cc1 | 9.5
29 | COc1ccc(NC(=O)[C@H](Cc2ccccc2)Nc2cc(C)nc(NCCOc3ccccc3)n2)cc1 | 4.06
30 | Cc1cc(C(=O)CN2C(=O)NC3(CCOc4ccccc43)C2=O)c(C)n1Cc1ccco1 (stereo not given) | 5.85
31 | COc1ccc(Nc2nc(NC3CCN(C)CC3)cc(-c3ccc(OC)cc3)n2)cc1 | 2.07
32 | CCCN(Cc1nnc(-c2cccs2)o1)C(=O)CSc1nnnn1-c1cc(C)cc(C)c1 | 4.84
33 | COc1ccc(-c2ccc(NC(=O)c3cccc(Cl)c3)cc2)cc1CN(C)CCN(C)C | 15.6
34 | Cc1ccc(NC(=O)c2ccc3ncccc3c2)cc1OC1CCN(Cc2ccc(F)cc2)CC1 | 6.67
35 | CN1CCN(Cc2ccc(-c3ccc4c(Nc5ccc(Cl)cc5F)ccnc4c3)o2)CC1 | 11.9
36 | COc1cccc(OC)c1CN1CCC(N(C)CCCCCCCCCN2CCC(OC(=O)Nc3ccccc3-c3ccccc3)CC2)CC1 | 113
37 | COc1ccc(-c2nc3c4ccccc4c4ccc(I)cc4c3[nH]2)cc1 | 5.22
38 | c1cc2[nH]c(CCCc3nc4cc(C5=N[C@H]6CCCC[C@H]6N5)ccc4[nH]3)nc2cc1C1=N[C@@H]2CCCC[C@@H]2N1 | 0.97
39 | CC(C)(CNCc1ccc(F)c(F)c1)c1nc(-c2ccnc(N)n2)c(-c2ccc(Cl)c(O)c2)[nH]1 | 3.92
40 | O=C(Cc1c[nH]cn1)Nc1ccc(-c2cccc(-c3nc4cc(F)ccc4[nH]3)c2)cc1 | 1.49
